# Results published in PubChem BioAssay.
# Calls of active or inactive are those of the source.
# Legend:
# Albumin (Bos taurus) = Albumin (Bos taurus) (UniProt P02769); assay: bovine serum albumin binders on microarray, profiling panel, artefact control for SMM control protein annotation, biochemical, small-molecule microarray, Alexa647 label, 635/667 nm fluorescence (AID 1118); details: BSA-A647 binding, fluorescence 635 nm, higher = more signal;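 also: score merges 667 nm emission intensity and signal-to-noise per printed compound spot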
# [1] = small-molecule microarray binders of probe aXIP, primary screen, biochemical, NeuroSMM set, 635/667 nm fluorescence (AID 1119); details: higher = more signal, called active from +8 up or from −8 down;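 also: probe is the protein aXip251-270 applied at 1 µg/mL to compound-printed slides; binding of probe to printed compounds measured as 667 nm fluorescence plus signal to noise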
# [2] = small-molecule binders of probe aNOTCH3, primary screen, biochemical, small-molecule microarray, 635/667 nm fluorescence (AID 1120); details: higher = more signal;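 also: probe is a biotin-tagged antibody raised against NOTCH3 rather than NOTCH3 protein; score merges spot fluorescence near 667 nm with spot signal to noise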
# [3] = small-molecule binders of probe aNOTCH2, primary screen, biochemical, small-molecule microarray, 635/667 nm fluorescence (AID 1121); details: higher = more signal;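 also: score merges feature fluorescence read at 667 nm with its signal to noise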
# [4] = biological target: Carbonic anhydrase 2 (Homo sapiens) (UniProt P00918); assay: CAII small-molecule binders, profiling panel, biochemical, small-molecule microarray, Alexa647-labelled CAII (AID 1122); details: CAII-A647 binding fluorescence, higher = more signal
# [5] = COS7 lysate on small-molecule microarray, probe aHis, 635 nm (AID 1123); details: COS7 cell lysate, fluorescence, higher = more signal;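 also: z-score combines 667nm fluorescence intensity with signal-to-noise per printed compound spot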
# [6] = compound binding in COS7 lysate, probe aLAP1, primary screen, cell lysate, small-molecule microarray (AID 1124); details: probe aLAP1, fluorescence, higher = more signal;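 also: lysate comes from COS7 cells expressing LAP1 and is applied at 0.3 µg/mL; score merges spot fluorescence near 667 nm with signal-to-noise over triplicate slides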
# Sam68 (KHDRBS1) = assay: Sam68 small-molecule binders, primary screen, biochemical, small-molecule microarray, 635 nm fluorescence (AID 1125); details: small-molecule microarray binding, higher = more signal;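 also: score merges 667 nm channel intensity with signal to noise over triplicate slides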
# [7] = tested on: Chordin-like protein 2 (CHRDL2); assay: CHRDL2 small-molecule binders, primary screen, biochemical, small-molecule microarray, 635 nm fluorescence (AID 1126); details: small-molecule microarray binding, fluorescence 635 nm; higher = more signal;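 also: printed compound slides probed with Chrdl2 protein at 4 µg/mL for 1 h at 4 C; score merges 667 nm emission intensity with signal to noise over three replicate slides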
# [8] = biological target: Concanavalin-A (Canavalia ensiformis) (UniProt P02866); assay: ConA small-molecule binders, primary screen, artefact control for SMM control protein annotation, biochemical, small-molecule microarray, Alexa647 label, 635 nm (AID 1127); details: ConA-A647 binding fluorescence, higher = more signal;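 also: z combines 667 nm emission intensity with signal-to-noise across three replicate slides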
# Concanavalin-A (Canavalia ensiformis), sequence (P02866 whole entry, looked up): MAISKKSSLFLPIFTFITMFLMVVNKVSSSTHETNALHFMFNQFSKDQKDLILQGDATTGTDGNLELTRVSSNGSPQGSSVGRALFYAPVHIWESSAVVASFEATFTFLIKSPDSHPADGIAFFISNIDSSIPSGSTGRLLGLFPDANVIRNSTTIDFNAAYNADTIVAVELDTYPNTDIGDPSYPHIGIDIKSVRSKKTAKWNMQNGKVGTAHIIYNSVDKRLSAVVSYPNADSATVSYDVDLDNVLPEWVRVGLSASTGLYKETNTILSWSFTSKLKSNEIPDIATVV
# Albumin (Bos taurus), sequence (P02769 whole entry, looked up): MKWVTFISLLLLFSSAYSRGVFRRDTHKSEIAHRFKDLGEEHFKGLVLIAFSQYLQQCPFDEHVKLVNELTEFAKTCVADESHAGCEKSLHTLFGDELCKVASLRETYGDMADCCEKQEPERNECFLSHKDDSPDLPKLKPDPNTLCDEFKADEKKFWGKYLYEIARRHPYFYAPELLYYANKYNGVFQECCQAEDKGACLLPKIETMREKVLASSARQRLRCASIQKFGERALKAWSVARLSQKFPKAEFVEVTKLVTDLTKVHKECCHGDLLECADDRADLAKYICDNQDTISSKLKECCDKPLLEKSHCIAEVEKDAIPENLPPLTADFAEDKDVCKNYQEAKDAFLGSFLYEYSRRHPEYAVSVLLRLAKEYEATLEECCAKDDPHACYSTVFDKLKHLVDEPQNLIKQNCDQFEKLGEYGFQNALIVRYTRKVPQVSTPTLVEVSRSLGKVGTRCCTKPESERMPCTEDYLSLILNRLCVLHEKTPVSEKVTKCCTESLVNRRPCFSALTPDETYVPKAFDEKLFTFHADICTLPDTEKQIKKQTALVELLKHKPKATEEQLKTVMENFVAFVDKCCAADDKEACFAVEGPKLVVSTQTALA
Structure (SMILES),composite z-score (Albumin (Bos taurus)),composite Z-score [1],composite z-score [2],composite z-score [3],composite z-score [4],composite z-score [5],composite z-score [6],composite z-score (Sam68 (KHDRBS1)),composite z-score [7],composite z-score [8]
COc1ccc(C#Cc2ccc3c(c2)[C@]2(C(=O)N3)[C@H](C(=O)N3CCCCCCC3)[C@H]3C(=O)O[C@H](c4ccccc4)[C@H](c4ccccc4)N3[C@@H]2c2ccc(O)cc2)cc1,0.796,4.74 (inactive),0.888,0.0488,0.594,2.9,1.25,1.3,0.573,0.977
O=C1N[C@@H](Cc2ccccc2)C(=O)N2[C@@H]1C[C@@H](C(=O)O)[C@H]2c1ccc(O)cc1,0.145,0.84 (inactive),0.428,0.0712,0.757,1.33,0.341,0.754,1.1,1.01
CC(=O)N1CC(C(O)C2C=CC3C(=O)NC(=O)C3N2Nc2ccc(Cl)cc2Cl)c2ccccc21 (stereo not given),0.892,0.0413 (inactive),-0.0077,0.108,0.693,2.36,-0.0203,0.99,0.237,0.732
CCCCC=C[C@@H](NC(=O)c1ccccc1)c1ccccc1,0.943,-0.176 (inactive),0.354,-0.0785,0.561,2.62,0.172,1.26,-0.621,1.08
C[C@@H]1ON(c2ccc(I)cc2)[C@H](c2ccc(OC(=O)OC(C)(C)C)cc2)[C@H]1C(=O)N1C(=O)OC[C@H]1Cc1ccccc1,0.578,0.0054 (inactive),-0.0043,-0.14,0.574,0.527,-0.36,1.15,0.376,1.09
O=C1C2C=CC(C(O)c3ccc4c(c3)OCO4)N(Nc3ccccc3)C2C(=O)N1c1ccccc1 (stereo not given),1.01,0.348 (inactive),0.345,0.0247,0.468,2.43,0.247,1.29,-0.0766,1.13
C=CCNC(=O)[C@H]1[C@@H]2C(=O)O[C@@H](c3ccccc3)[C@@H](c3ccccc3)N2[C@@H](c2ccc(OCCO)cc2)[C@]12C(=O)N(C(=O)OCCOC)c1ccc(C#Cc3ccc(OC)cc3)cc12,0.358,-0.292 (inactive),0.154,-0.0995,0.447,0.656,0.636,1.3,0.302,1.09
COC(=O)c1c2oc(c1C(=O)OC)C(=O)N1CCC[C@H]1Cn1nncc1CN(Cc1ccccc1)C(=O)N[C@H](CO)CC2,0.333,0.316 (inactive),-0.134,-0.164,0.75,0.214,0.832,0.626,-0.581,0.125
C=C[C@@H](OC)[C@H](OC(=O)Nc1ccc(SC)cc1)c1ccc(OCCO)cc1,0.687,0.0939 (inactive),0.23,-0.101,0.361,1.89,0.35,1.34,0.207,0.89
Cc1ccc(C(C)CC(O)C2C=CC3C(=O)N(c4ccccc4)C(=O)C3N2Nc2ccc(C#N)cc2)o1 (stereo not given),1,-0.102 (inactive),0.0744,0.115,0.707,3.21,0.825,1.29,-0.387,1.16
Cc1ccc(S[C@]2(C(=O)NCC(C)C)CC(=O)N(C3Cc4ccccc4C3)[C@@H]2c2ccc(CO)cc2I)cc1,-0.615,-0.211 (inactive),-0.323,-0.188,0.398,0.554,-0.221,-0.383,-1.65,-0.762
CN1C(=O)C2C(C1=O)C1C=C(CCCO)C2C(c2cccs2)N1Cc1cc2c(cc1Br)OCO2 (stereo not given),1.01,1.13 (inactive),0.323,-0.144,0.805,2.24,1.09,1.3,0.171,1.18
CCOC(=O)C[C@H]1[C@H](OC(=O)c2ccc(C(=O)c3ccccc3)cc2)[C@@H](NC(=O)CC(C)C)c2cc(OCCCO)ccc2N1C(=O)Cc1ccc(OC)cc1,0.793,-0.0147 (inactive),-0.0377,0.075,0.139,1.26,0.563,0.698,-0.612,0.142
COc1ccc(C(O)C2C=CC3C(=O)N(c4ccccc4)C(=O)C3N2Nc2ccccc2F)cc1 (stereo not given),0.894,0.319 (inactive),0.154,0.12,0.399,1.69,1.14,1.2,-0.798,0.515
C=C[C@@H](C)[C@@H](OC(=O)Nc1ccc(SC)cc1)c1ccc(OCCO)cc1,0.743,0.939 (inactive),0.221,-0.0814,0.715,1.07,0.248,0.87,-0.506,1.1
COC(=O)[C@@]1(Cc2ccc(F)cc2)[C@H]2c3cc(C(=O)N(C)C)n(Cc4ccc(O)c(OC)c4)c3C[C@H]2CN1C(=O)c1ccccc1,0.862,-0.136 (inactive),0.416,-0.127,0.659,1.08,-0.0606,0.607,-0.109,0.862
CCOC(=O)C1=CCC(c2ccccc2)N(S(=O)(=O)c2ccc([N+](=O)[O-])cc2)C1 (stereo not given),0.193,-0.275 (inactive),-0.0077,-0.108,0.0862,1.07,0.173,0.439,0.0332,-0.104

Structure (SMILES),composite z-score (Albumin (Bos taurus)),composite Z-score [1],composite z-score [2],composite z-score [3],composite z-score [4],composite z-score [5],composite z-score [6],composite z-score (Sam68 (KHDRBS1)),composite z-score [7],composite z-score [8]
NCCCCCNC(=O)[C@@H]1C[C@@H]2C(=O)N3CCC[C@H]3C(=O)N2[C@@H]1c1ccc(O)cc1,0.539,-0.213 (inactive),0.0496,0.0214,0.442,1.19,0.666,0.776,0.466,0.893
COCCOC(=O)N1C(=O)[C@@]2(c3cc(C#CCC(C(=O)OC)C(=O)OC)ccc31)[C@H](C(=O)NC[C@H](O)c1ccccc1)[C@H]1C(=O)O[C@H](c3ccccc3)[C@H](c3ccccc3)N1[C@@H]2c1ccc(OCCO)cc1,0.45,1.02 (inactive),0.0899,-0.099,0.521,1.66,0.257,1.3,1.13,1.14
C=CCNC(=O)[C@@H]1[C@H]2C(=O)O[C@H](c3ccccc3)[C@H](c3ccccc3)N2[C@H](c2ccc(OCCO)cc2)[C@@]12C(=O)N(C(=O)OCCOC)c1ccc(C#CCCO)cc12,0.474,0.365 (inactive),0.0422,-0.0677,0.576,1.23,0.659,1.27,0.528,1.11
CN1C(=O)[C@@H]2[C@@H](CC(COc3ccccc3)=C([C@H](O)CCc3ccccc3)[C@@H]2CO)C1=O,-0.112,0.252 (inactive),-0.0343,-0.201,0.0456,-0.492,-0.525,0.0336,0.0213,-0.0217
CC(C)CNC(=O)[C@@]1(c2ccc([N+](=O)[O-])cc2)CC(=O)N(C2CCCCC2)[C@@H]1c1ccc(CO)cc1,0.819,1.08 (inactive),-0.191,-0.123,0.714,2.05,0.571,0.244,0.0971,0.213
COCCOC(=O)N1C(=O)[C@@]2(c3cc(C#CC4=CCCCC4)ccc31)[C@H](C(=O)N1CCCCCCC1)[C@H]1C(=O)O[C@H](c3ccccc3)[C@H](c3ccccc3)N1[C@@H]2c1ccc(OCCO)cc1,-0.0202,0.196 (inactive),0.677,0.0424,0.399,0.387,0.722,0.865,0.652,1.11
COCC1=C2[C@@H](CCc3ccccc3)OB(O)C[C@@H]2[C@@H]2C(=O)N(C)C(=O)[C@@H]2C1,0.229,0.289 (inactive),-0.0918,-0.108,0.21,0.06,-0.179,0.106,0.5,-0.141
CCOC(=O)C[C@H]1[C@H](OC(=O)c2ccccc2-c2ccccc2)[C@@H](NC(=O)c2ccc3ccccc3n2)c2cc(OCCCO)ccc2N1C(=O)c1ccccc1,-0.321,0.311 (inactive),0.038,-0.14,0.286,0.824,-0.0982,1.33,0.374,0.37
C=C(/C(=C/C[C@H](OC(=O)c1ccncc1)c1cccc(OCCO)c1)c1cnc2ccccc2c1)C(C)C,-0.134,-1.19 (inactive),0.0306,-0.0264,0.942,0.301,1.04,1.23,1.33,0.898
CC(C)C[C@@H]1NC(=O)[C@@H]2C[C@H](C(=O)NCCCCCC[N+](C)(C)C)[C@H](c3cccc(OCCO)c3)N2C1=O,-0.391,0.0931 (inactive),-0.0311,-0.128,0.511,2.37,0.241,0.584,0.562,0.644
C=CCNC(=O)[C@@H]1[C@H]2C(=O)O[C@H](c3ccccc3)[C@H](c3ccccc3)N2[C@H](c2ccc(O)cc2)[C@@]12C(=O)N(C(=O)OCCOC)c1ccc(C#CCCO)cc12,-0.906,0.232 (inactive),0.364,-0.0191,0.561,1.88,0.459,1.29,0.467,1.17
O=C1O[C@H](c2ccccc2)[C@H](c2ccccc2)N2[C@H]1[C@@H](C(=O)Nc1nc3ccccc3s1)[C@]1(C(=O)Nc3ccc(C#CC4=CCCCC4)cc31)[C@H]2c1ccc(O)cc1,0.658,0.156 (inactive),0.278,-0.117,0.185,2.16,-0.0648,1.3,-0.12,0.973
CCOC(=O)C[C@H]1[C@H](OC(=O)c2ccc(-c3ccccc3)cc2)[C@@H](NC(=O)Cc2ccc(OC)cc2)c2cc(OCCCO)ccc2N1C(=O)Cc1ccc(OC)cc1,0.793,-0.263 (inactive),-0.0647,-0.112,-0.0866,0.584,0.234,0.496,-0.565,-0.0542
CC(C)C(=C=CC[C@H](O)c1cccc(OCCO)c1)CCO,0.361,0.372 (inactive),-0.173,-0.14,0.512,0.397,-0.207,-0.126,-0.298,-0.0543
C=CCC(OC(C)=O)[C@@H]1[C@@H](N(Cc2ccc(-c3ccccc3)cc2)C(=O)c2ccc(C)cc2)c2cc(OCCCO)ccc2N1C(=O)Cc1ccc2ccccc2c1 (stereo not given in full),0.233,-0.645 (inactive),-0.0362,-0.159,-0.14,0.772,-0.0769,-0.106,0.248,0.202
C=CC1c2cc(O)c(OC)cc2CCN1Cc1ccc([N+](=O)[O-])o1 (stereo not given),0.576,0.402 (inactive),0.136,-0.0708,0.847,2.05,1.1,0.358,-0.807,0.103
